Screening data as filed in PubChem.
Vaccinia Venus: qHTS for Stage-Specific Inhibitors of Vaccinia Orthopoxvirus: Venus Reporter Primary qHTS. Vaccinia virus Venus reporter expression, fluorescence. Potency, µM (titrated, usually from 36.5 µM), without a hit: top-dose activity change, negative = inhibition, hits mostly inhibitors. hit rate 0.46% among 330,000. AID 720580, 2013; calls by dose curve; tested in A549 cells; also: % is scaled to controls: 0 for no effect and ±100 for the full control effect; nearly all actives have a fitted effect of over 30% in size
Pf growth 96h: Primary qHTS for delayed death inhibitors of the malarial parasite plastid, 96 hour incubation; P. falciparum luciferase reporter growth, 96 h; Potency, µM (titrated, usually from 28.7 µM), for the others: top-dose activity change, negative = inhibition, actives largely listed as inhibitors; hit rate 6.9% among 320,000; AID 504834, 2011; also: % is scaled to controls: 0 for no effect and ±100 for the full control effect
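P. falciparum expressing integrated firefly luciferase grown in erythrocytes (2% hematocrit, 0.05% parasitemia final) with compounds for 96 hours at 37 C, 5% CO2. Growth inhibition read as loss of luminescence after adding luciferase detection reagent.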
Vaccinia mCherry: qHTS for Stage-Specific Inhibitors of Vaccinia Orthopoxvirus: mCherry Reporter Primary qHTS; Vaccinia virus mCherry reporter infection, fluorescence; Potency, µM (highest dose often 36.5 µM), for inactives: at the highest dose activity change, negative = inhibition, actives largely listed as inhibitors; hit rate 0.63% among 310,000; calls by dose curve; tested in A549 cells; also: % is scaled to controls: 0 for no effect and ±100 for the full control effect; nearly all actives have a fitted effect of over 35% in size
HCV inh: qHTS Assay for Inhibitors of Hepatitis C Virus (HCV); hit rate 3.4% among 340,000; AID 651820, 2012; Huh7.5.1 HCVcc-Cre infection, luciferase reporter, 44 h; Potency, µM (titrated, usually from 41.8 µM), for inactives: top-dose activity change, negative = inhibition, usual class: inhibitors; also: % is scaled to controls: 0 for no effect and ±100 for the full control effect
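Cells (1,000/well) were plated 4 h before compound, then infected with HCVcc-Cre virus (~0.5 moi). After 44 h further culture, infection was read as luciferase luminescence following a 15 min substrate incubation at room temperature.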
Pf growth 48h: Primary qHTS for delayed death inhibitors of the malarial parasite plastid, 48 hour incubation; P. falciparum luciferase growth in erythrocytes, 48 h; Potency, µM (series often up to 28.7 µM), without a hit: at the highest dose activity change, negative = inhibition, hits mostly inhibitors; hit rate 5.9% among 310,000; AID 504832, 2011; also: % is scaled to controls: 0 for no effect and ±100 for the full control effect
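Parasite viability was followed by luminescence of a genomically integrated firefly luciferase. Cultures held 0.1% parasitemia at 2% hematocrit (final), incubated under 5% CO2 at 37 C.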
NS1 function inh: qHTS Assay for Inhibitors of Influenza NS1 Protein Function; Potency, µM (titrated, usually from 46.1 µM), for inactives: at the top dose activity, positive = more growth; hit rate 0.4% among 270,000; calls by dose curve; also: actives are rising curves; nearly all actives have a fitted effect of over 50% in size
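S. cerevisiae expressing influenza A NS1, grown in glucose, washed, then diluted 1:100 into pH 6.0 -URA galactose medium with 23 nl compound. Growth recovery read as OD600; NS1-free strain serves as control.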
* marks the source's active call; other numbers are inactive results; i = inactive; ? = inconclusive; / = no result shown; [ ] = another dose, or the depositor's remark. Hits are enriched below; roughly 11% of the tested compounds scored in any of these assays. Unless noted, calls follow the shape of the dose curve; as a rule, active = well fitted inhibition curve with a large enough effect; inconclusive = small, poorly fitted or top-dose-only effect, or another doubt; inactive = no such curve, though single readings can be large or run the other way. Potency is read from the fitted curve at half-maximal effect.

SMILES	Vaccinia Venus	Pf growth 96h	Vaccinia mCherry	HCV inh	Pf growth 48h	NS1 function inh
Cc1cccc(Cl)c1NC(=O)N1CCCN(c2nc3ccc(Cl)cc3s2)CC1	/	?	/	7.1µM*	?	-3%
Cc1cc(Cl)nc2ccc(Cc3ccc4nc(Cl)cc(C)c4c3)cc12	-24%	?	i	10µM*	2.6µM*	0%
CCOC(=O)Cc1csc(NC(=O)c2ccc([N+](=O)[O-])cc2[N+](=O)[O-])n1	?	?	-25%	-10%	0%	11%
Cc1ccc(C(C(=O)NC(C)(C)C)N(Cc2ccco2)C(=O)CCC(=O)Nc2ccccn2)cc1 (stereo not given)	-12%	?	-13%	-11%	?	1%
CN1C(=O)/C(=C/c2ccc(OCc3cccc(F)c3)cc2)NC1=S	0%	?	-14%	4%	10%	8%
CCCN1C(=O)c2ccccc2NC1c1ccc(Br)cc1 (stereo not given)	?	-1%	?	-46%	?	-6%
Cc1cc2[nH]c(=O)c(=O)[nH]c2cc1S(=O)(=O)NCc1ccc(Cl)cc1	/	13µM*	/	1%	-5%	-3%
COc1cccc(NC(=O)Cc2ccc3ccccc3c2)c1	/	24%	/	?	15%	-32%
COc1ccc(C(=O)NC2CCSc3ccccc32)cc1S(=O)(=O)N1CCOCC1 (stereo not given)	-9%	?	i	-28%	12µM*	/
CC(=O)c1ccccc1OCC(O)CN1CCN(C(c2ccccc2)c2ccccc2)CC1 (stereo not given)	?	?	/	10µM*	?	-11%
Cc1cc(C)c(-c2csc(NC(=O)C3=COCCO3)n2)c(C)c1	-23%	?	-26%	?	9.3µM*	/
COCCn1c(-c2ccccc2)nc2oc3ccccc3c(=O)c2c1=O	-7%	-28%	-1%	14%	-6%	-47%
CCC(C)Nc1nnnc2c1sc1nc3c(cc12)COC(C)(C)C3 (stereo not given)	-8%	-13%	-11%	-17%	?	/
COC(=O)CCC(=O)OC1(C)C(=O)C2=CN(CC3CC3)C(c3ccc(OC)cc3)=CC2=C(Br)C1=O (stereo not given)	14%	?	6%	-21%	13µM*	?
CC(C)C(NC(=O)c1ccccc1NC(=O)c1ccccc1)C(=O)NNC(=O)c1ccncc1 (stereo not given)	7%[7.34 µM]	?	-7%[7.34 µM]	-9%	?	1%
CCOc1ccc(-c2cc(C(=O)NCCCN3CCN(CC)CC3)c3ccccc3n2)cc1	/	?	/	8.9µM*	?	10%
CN1CCN(c2ccc(NC(=S)NC(=O)c3cccc4c(Br)cccc34)cc2)CC1	-6%	-35%	-9%	?	?	12%
O=C1NC(Cc2c[nH]c3ccccc23)C(=O)N1Cc1ccccc1 (stereo not given)	/	23%	/	9%	10%	12%
N#CCSc1ccc(S(=O)(=O)N2CCOCC2)cn1	-7%	/	i	4%	/	/
CCCC1=NN(c2ccc([N+](=O)[O-])cc2)C(=O)/C1=C/N(C)C	-12%	3%	-7%	7%	40%	-12%
CC#CCOC(=O)c1c(C)nc2sc3c(c2c1N)CC[C@@H](O)C3	3.5µM*	/	?	/	/	/
O=C(C[n+]1cccc2ccccc21)c1ccc(Cl)cc1	/	18%	/	-10%	/	6%
c1ccc(OCCN2CCN(C(c3ccccc3)c3ccccc3)CC2)cc1	/	1%	/	11µM*	?	13%
CN(C)CCNC(=O)/C(=C/c1ccc(-c2cccc([N+](=O)[O-])c2)o1)NC(=O)c1ccccc1	-14%	?	-5%	10µM*	13µM*	8%
CCCCN(CCCC)C(=O)C1CCN(S(=O)(=O)c2cccc3nsnc23)CC1	-15%	/	-19%	/	/	/
SMILES	Vaccinia Venus	Pf growth 96h	Vaccinia mCherry	HCV inh	Pf growth 48h	NS1 function inh
COCCCNC(=O)CSc1nc2cc3c(cc2c(=O)n1CCCC(=O)NCc1ccc(OC)cc1)OCO3	3%	10µM*	-5%	?	-16%	/
COc1cc2c(cc1OC)CN(c1nc(CN3CCCCC3)nc3sc4c(c13)CCCC4)CC2	-4%	1.9µM*	-7%	22µM*	3.3µM*	7%
CCOC(=O)c1cc(CC)sc1NC(=O)Cc1ccsc1	-26%	3.3µM*	-29%	5.6µM*	22%	-52%
O=C(c1ccccc1F)N1CCN(C(=O)C(c2ccccc2)c2ccccc2)CC1	-9%	0.29µM*	-1%	-1%	-17%	1%
Cc1ccccc1N1C(=O)C(Oc2ccc(Cl)cc2)C1CNC(C)(C)C (stereo not given)	-8%	47%	-3%	4%	12µM*	-20%
COCC(=O)N1CCc2ccc(NC(=O)c3ccc(C(F)(F)F)cc3)cc2C1	-13%	/	i	?	/	/
Cc1nc(N2CCN(c3ccccn3)CC2)c2c(C)c(C(=O)Nc3c(F)cc(F)cc3Br)sc2n1	/	28%	/	13µM*	12µM*	-37%
O=C(CC(=O)N/N=C/c1c(F)cccc1Cl)NCCc1ccccc1	/	?	/	0%	2%	-1%
Cc1ccc(S(=O)(=O)N2c3ccccc3NC(=O)C2CC(=O)Nc2ccccc2)cc1 (stereo not given)	?	12µM*	/	-7%	?	-12%
N#Cc1sc(=O)[nH]c1Cl	-4%	/	i	39%	/	/
Cc1ccc(N(Cc2ccccc2)C(=O)c2cccc(S(=O)(=O)N3CC(C)OC(C)C3)c2)cc1 (stereo not given)	-16%	?	i	?	10µM*	/
Cc1nn2c(N3CCCC3)cc(C(C)C)nc2c1-c1ccccc1	/	17%	/	14µM*	-6%	-50%
O=S(=O)(c1ccc(Cl)cc1)N1CCCC(c2nc(-c3ccc(F)cc3)no2)C1 (stereo not given)	-20%	-10%	i	13%	?	/
CCOC(=O)c1c(CSc2ccc(CC)cc2)oc2ccc(O)c(CN(C)C)c12	?	11%	-24%	4µM*	2.3µM*	-2%
COC(=O)c1sccc1NC(=O)c1cc(-c2cccc(C)c2)nc2ccccc12	-5%	-96%	-8%	7%	9.3µM*	0%
Cc1cccc(C(=O)N/N=C/c2coc3ccccc3c2=O)c1	/	-10%	/	12%	11%	-8%
CCCNC(=O)c1ccc(COc2ccc(C(C)(C)C)cc2)o1	-24%	-2%	i	13µM*	?	-6%
CC1CCCCN1C(=O)CSc1nc(-c2ccccc2)cc(=O)[nH]1 (stereo not given)	-14%	9%	-3%	12%	-5%	-10%
Cn1c(=O)c2c(nc(NCC3CCCC(CN)C3)n2Cc2ccc(Cl)cc2Cl)n(C)c1=O (stereo not given)	/	2.9µM*	/	11µM*	2.9µM*	4%
